# Results from PubChem BioAssay AID651582 (Sanford-Burnham Center for Chemical Genomics, 2012).
# Where “and” joins values, the source holds several entries; their conditions need not be identical. Equal entries are not always repeated. Among all 230,000 compounds or so, about 1,500 (0.65%) were called active. The sample holds actives, similar compounds and a random draw of the others, so the mix is not that of the screen.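 How the source made its calls: active means pattern-corrected inhibition of lipid staining of at least 50% with the nuclear-stain viability signal not falling by more than 50%; inactive means the rest, inconclusive results apart.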 More than one record can exist for a structure, and the calls need not agree.
# Experiment: TAG lipid buildup reduction in H9c2 cells – cell-based, uHTS, fluorescence, primary screen (AID 651582);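 on inhibition: 0% = DMSO wells and 100% = triacsin C control wells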
# Conditions: Nile Red lipid (TAG) fluorescence, at 12.5 µM, cells loaded with 200 µM oleic acid; DAPI nuclei signal change (viability), lower = more cytotoxic: measured here: DAPI nuclei count viability; inhibition: stronger effect = higher value
SMILES,"DAPI nuclei signal change (viability), lower = more cytotoxic",inhibition
CN1OC[C@@H]2CN[C@H](c3ccc(-c4ccccc4)cc3)C[C@@H]21,-19.9%,37.5% (inactive)
O=C(O)c1ccc([N+](=O)[O-])cc1Sc1ccsc1,-1.85%,-10.5% (inactive)
COc1ccc(S(=O)(=O)N2CCN(CC(=O)NCC3(N4CCOCC4)CCCCC3)CC2)cc1,-5.18%,-1.89% (inactive)
CCCn1c(N)c(C(=O)CSc2nnc3n2CCCCC3)c(=O)[nH]c1=O,5.45%,-8.3% (inactive)
CN(CC(=O)Nc1ccc(F)cc1)C(=O)c1ccc(-c2ccc(Cl)cc2)o1,0.479%,-10.2% (inactive)
C=CCC[C@@H](Cc1ccc(F)cc1)C(=O)OC[C@H](Cc1c[nH]c2ccccc12)NC(=O)[C@@H](CC=C)CC(=O)N(CCO)Cc1ccccc1,-6.98%,68% (active)
CC1=C(C(=O)Nc2cccc(C(=O)NCC(C)c3ccccc3)c2)SCCO1 (centres undefined),-4.49%,4.45% (inactive)
CC(=O)NC(c1ccccc1)c1nc(-c2cccc(C(C)C)c2)cs1 (centres undefined),-1.3%,8.58% (inactive)
COC(C[C@@H](O)C[C@H](O)[C@H](C)OCc1ccccc1)OC,5.91%,-1.79% (inactive)
Cc1nnc(N/N=C/c2cccs2)[nH]c1=O,4.89%,29.3% (inactive)
CC(=O)Nc1cccc(-c2ccnc3c2CC(C)(C(=O)NCc2ccco2)O3)c1 (centres undefined),-40.5%,43.4% (inactive)
COc1ccc(-c2cc(NC=O)c3ncc(-c4cc(OC)c(OC)c(OC)c4)n3c2)c(OC)c1,-24.8%,52.6% (active)
COc1cc(NC(=O)c2cncc(-c3ccc(C#N)cc3)c2)cc(C(=O)Nc2cccc(C(F)(F)F)c2)c1,0.0489% and -1.97%,-19.1% (inactive) and 61.3% (active)
CC1O[C@@H](OC2C(O)C(C)O[C@H](OC(=O)[C@]34CCC(C)(C)C[C@H]3C3=CCC5[C@@]6(C)CC(O)C(O[C@@H]7OC(CO)C(O)[C@@H](O)[C@@H]7O)[C@@](C)(C(=O)O)C6CC[C@@]5(C)[C@]3(CO)CC4)C2O[C@H]2OC(C)[C@@H](O[C@@H]3OCC(O[C@@H]4OC(CO)C(O)[C@H](O)C4O)[C@@H](O)[C@@H]3O)[C@H](O)C2O)C(O)C(O)C1O (some centres undefined),-3.05%,18.4% (inactive)
O=C(CSc1n[nH]c(=O)n1-c1ccccc1)Nc1ccccc1C(F)(F)F,4.07%,6.49% (inactive)
CCOC(=O)C1CCCN(C(=O)c2ccc(C)c(S(=O)(=O)N3CCCCC3)c2)C1 (centres undefined),0.656%,-11.3% (inactive)
O=C(Nc1cccc(C(=O)O)c1)/C(=C\c1ccccc1)NC(=O)c1ccc(Br)o1,-3.36%,6.66% (inactive)
CC[C@]12c3[nH]c4ccc(OC)cc4c3CCN1C(=O)C(CC(=O)NCc1ccco1)C[C@@H]2C(=O)N1CCN(C(=O)C2CC2)CC1 (some centres undefined),-9.73%,7.93% (inactive)
COC(=O)C1C(=O)c2c([nH]c(C(=O)OCCSC)c2C)CC1C (centres undefined),-3.66%,1.54% (inactive)
CCN1C[C@@H]2[C@@H]3C(=O)N(Cc4ccccc4)C(=O)[C@@H]3[C@](C)(C1=O)N2C(=O)c1ccc(C(C)(C)C)cc1,-6.19%,19.2% (inactive)
CCN(CC)CCC(c1ccc2c(c1)OCO2)c1c(OC)cc(OC)c2c(-c3ccccc3)cc(=O)oc12 (centres undefined),-32.4%,57.5% (active)
O=C(Nc1nc(-c2ccncc2)cs1)C1COc2ccccc2O1 (centres undefined),-38.7%,50.4% (active)
Cc1cc(NC(=O)CSc2nc3c(cc2C#N)CCCCC3)no1,24%,6.4% (inactive)
COC(=O)Nc1nc2ccc(Sc3ccccc3)cc2[nH]1,-43.5%,58.7% (active)

SMILES,"DAPI nuclei signal change (viability), lower = more cytotoxic",inhibition
OC(c1ccc(Cl)cc1)c1ncc(-c2ccc(Cl)cc2)[nH]1 (centres undefined),11%,-53.7% (inactive)
COc1cc(Cl)c(C)cc1NC(=O)CSc1nnc(CN2CCCC2)o1,4.62%,1.12% (inactive)
NC(=O)c1ncn([C@@H]2O[C@H](CN=C3NS(=O)(=O)c4ccccc43)[C@@H](O)[C@H]2O)n1,-1.84%,13.5% (inactive)
O=C(NCCO)c1cccc(-c2cccc3nccn23)c1,4.67%,-6.44% (inactive)
C/C(=N\Nc1ccc(Cl)nn1)c1ccccc1O,-30.3%,59.1% (active)
CN(C)C(=O)c1cccc(-c2cnc3c(NC=O)cc(-c4ccc(C(=O)N5CCOCC5)cc4)cn23)c1,-40.1%,52.5% (active)
O=C1OCC2=C1C(c1ccc(Cl)cc1)c1cc3c(cc1O2)OCO3 (centres undefined),6.8%,11% (inactive)
COc1ccc(CCNC(=O)CCCCn2c(=O)[nH]c3ccccc3c2=O)cc1OC,-8.64%,21.8% (inactive)
NNC(=O)c1nnn(-c2nonc2N)c1CN1CCCC1,-4.78%,-6.85% (inactive)
Cc1nc2ccccn2c(=O)c1NC(=O)c1ccc(Br)o1,4.97%,4.01% (inactive)
C=CCOC(=O)N1CCC2CC1c1cc(-c3ccc(OC)cc3)ccc12 (centres undefined),8.41%,-34.5% (inactive)
COc1ccc(-c2csc(-c3cccs3)n2)cc1OC,-4.83%,-5.04% (inactive)
O=C(Nc1nc2c(F)cc(F)cc2s1)C1COc2ccccc2O1 (centres undefined),-6.26%,-0.591% (inactive)
CN1CCn2cnc(C(=O)NCC(=O)OC(C)(C)C)c2C1=O,-1.68%,-2.56% (inactive)
Cc1cc(N2CCN(c3ccccc3)CC2)nc(N2CCOCC2)n1,-3.71%,14.3% (inactive)
CCOC(=O)/C=c1\s/c(=C\c2ccccc2OC)c(=O)n1CC(=O)N1CCOCC1,-2.84%,8.35% (inactive)
CN(Cc1ccc(CNC[C@H]2O[C@@H](n3cnc4c(N)ncnc43)[C@H](O)[C@@H]2O)o1)S(C)(=O)=O,2.25%,3.67% (inactive)
Cc1cc(Oc2ccccc2)nc(N2CCOCC2)n1,6.77%,-9.8% (inactive)
O=C(CSc1nc2ccc(Nc3nc(N4CCOCC4)nc(N4CCOCC4)n3)cc2s1)NCc1ccco1,-0.911%,54.6% (active)
CCN(CC(=O)Nc1ccc(NC(C)=O)cc1)C(=O)CSC(=S)N1CCCC1,-7.39%,-13.5% (inactive)
CN(CC1CCCO1)S(=O)(=O)c1ccc(C(=O)Nc2ccc([N+](=O)[O-])cc2)cc1 (centres undefined),3.29%,-15.4% (inactive)
CCS(=O)(=O)c1cc([N+](=O)[O-])c(Sc2ccccc2N)s1,-4.87%,14.6% (inactive)
CCc1nc2c(OCc3ccc(F)c(F)c3)cccn2c1N(C)C(=O)c1ccco1,-19.3%,7.19% (inactive)
